We go through 112 compounds from ChEMBL document CHEMBL3988442, “University of Dundee, Small-Polar-MMV Screening Library” (2021).

The whole screen tested about 48,000 compounds, of which about 13,000 (27%) showed an effect of 50% or more. The list shows a part of the results.

The assay concerns Wolbachia pipientis. Description: Anti-Wolbachia Cell-Based Screen. The class given is functional. Also noted: scale not given: in the data most compounds retested in dose-response had high values. As to conditions: 5 µM.
`O=C1CN(CC2CC2)Cc2nc(NCc3ccccc3)sc21`: the “Percent Effect” value turned out to be 59.83%. Under `Cc1ccc(CN2CCC3(CC2)C(c2ccccc2)CC(=O)N3C)o1.O=C(O)C(F)(F)F` (configuration not stated) stands 104.4%; under `NC(=O)N1CCCC(C(=O)Nc2cccc(Cl)c2)C1` (configuration not stated), 3.636%; under `O=C(Nc1ccccc1)N1CCn2c(nnc2C2CCNCC2)C1`, 105.9%. The figure for `Cc1cncc(C2CCCN(C(=O)c3ccc(C)[nH]c3=O)C2)n1` (configuration not stated) is 1.082%.

Regarding `O=C(NCc1ccccc1)C1CN(c2ccccn2)CCO1` (configuration not stated), the “Percent Effect” value is recorded as 195.5%. Under `Cc1cnn(CC(=O)N2CCC3(CCC(=O)N(CCCO)C3)CC2)c1` stands -87.52%.

In the case of `CCCn1ccnc1SCCNS(=O)(=O)c1ccccc1`, the “Percent Effect” value is 8.595%. `Cc1ccc(F)cc1C(=O)N1CCOCC12CCCC2`: the “Percent Effect” value was determined as 111.7%. Turning to `Nc1ncc(CN2CCC(CCC(=O)NC3CC3)CC2)cn1`, the “Percent Effect” value is recorded as 2.927%. Under `COCC(=O)NCc1cc(=O)n2c(n1)CN(Cc1ccco1)CCC2` stands 106.6%. On to `Cc1cnccc1N1CCN(C(=O)C2CC3(CCNCC3)CN2)CC1` (configuration not stated), for which the “Percent Effect” value was determined as 31.13%. On to `CN1CCO[C@@H]2CN(C(=O)Cc3cccs3)CC[C@@H]2C1.O=C(O)C(F)(F)F`, for which the “Percent Effect” value is on record as 104.2%. The figure for `CC(C(=O)NCc1ccnc(N2CCN(C)CC2)c1)n1cccn1` (configuration not stated) is -2.51%.

Take `Cc1cc(C2CCCN2Cc2ccc(S(=O)(=O)N(C)C)o2)on1` (configuration not stated): the “Percent Effect” value is given as 125.1%.

`CC(C)c1nc(CN(C)C2CCCN(c3cccnn3)C2)no1` (configuration not stated): the “Percent Effect” value is given as 109.3%. Take `Cn1cncc1-c1nnc([C@H]2CCN(CC3CCCCC3)C2)o1`: the “Percent Effect” value was -8.237%. Under `CC1CN(C(=O)CN(Cc2ccco2)C2CC2)CCO1` (configuration not stated) stands -3.205%; under `Cc1cccc(COC[C@]23COC[C@H]2CN(C(=O)c2ccsc2)C3)n1`, 4.122%; under `Cc1nc(CCCNC(=O)c2c(F)cccc2Br)n[nH]1`, 89.06%. Under `CC(=O)c1c(C)nn(CC(=O)Nc2ccc(Br)cc2)c1C` stands -0.7117%; under `Cc1[nH]nc2ncc(C(=O)N3CCN(C(C)(C)C)CC3)cc12`, 13.12%.

As for `CCS(=O)(=O)NC[C@]12COC[C@H]1CN(Cc1sccc1C)C2.O=C(O)C(F)(F)F`, the “Percent Effect” value is on record as -13.08%. With `CCOC(=O)CC1CCCCN1C(=O)CCc1cc(Cl)no1` (configuration not stated), the “Percent Effect” value is listed as -3.772%. The figure for `CCNC(=O)N1CCC(Nc2nccc(NCC)n2)CC1` is -9.692%; for `COc1ccc(C(=O)N(C)Cc2ncc(C)c(OC)c2C)c(OC)c1` it is 77.44%; for `COc1ccnc(N2CCN(C(=O)c3csc(C4CC4)n3)CC2)n1` it is 22.41%. The figure for `O=C(CC1CC1)N1CCC2(CC1)CC(Oc1ccccc1)CO2` (configuration not stated) is -7.215%; for `CC(=O)N1CCN(Cn2nc(-c3ccc(F)cc3)oc2=O)CC1` it is 6.471%; for `CCCC(O)CN1CC(C)(C)CN(C(=O)CCc2ccccc2)CC1=O` (configuration not stated) it is 81.6%. The figure for `Fc1cnc(NCC2Cn3nnc(-c4ccccc4)c3CO2)nc1` (configuration not stated) is -26.66%; for `CS(=O)(=O)c1ccc2c(c1)N(C(=O)c1cccc(F)c1)CCC2` it is 5.094%; for `COc1ccc(OCc2nc(C(=O)N3C[C@H](O)[C@@H](N(C)C)C3)co2)cc1` it is -35.76%. Regarding `O=S(=O)(NC1=NCN(CCc2cccs2)CN1)c1ccccc1`, the “Percent Effect” value is listed as 2.891%. The figure for `CCn1cc(N)c(C(=O)NCc2cnn(C)c2)n1` is -9.614%; for `COCCNS(=O)(=O)c1cccc2c1CN(C(=O)c1cnccn1)CC2` it is -8.732%; for `CC(C)n1c(=O)c2ccccc2n(CCCN(C)C)c1=O.Cl` it is 74.16%. For `OC1(CNCCSc2ccccn2)CCCNC1` (configuration not stated), the “Percent Effect” value was -44.86%. Consider `CC(C)c1nc2n(n1)CC(NCC(=O)N(C)Cc1cccs1)CC2` (configuration not stated), for which the “Percent Effect” value is -0.7675%. The figure for `Cn1cccc1C(=O)N1CCC2(CCCN(CC3CCC3)C2=O)C1` (configuration not stated) is 0%. Under `O=C1N(Cc2ccc(F)cc2)CCCC12CCN(C1CCSCC1)C2` (configuration not stated) stands -0.8017%; under `COC(=O)c1ccc(Cn2nc(C)cc2C)c(F)c1`, -8.514%.

`Cc1ccc(CN2CC3(CCN(C(=O)c4cscn4)C3)C2)s1.O=C(O)C(F)(F)F`: the “Percent Effect” value is reported as -3.969%. The figure for `CCCN1CCC(NC(=O)c2csc(C)c2C)CC1` is 2.027%. Under `CC(C)Cc1cc(C(=O)NC(C)(C)c2nnc(N)s2)n(C)n1` stands -11.71%; under `CCc1cc(NC2CCS(=O)(=O)C2)nc(N2CCCCC2)n1` (configuration not stated), -10.03%; under `Cc1ccc(C(=O)Nc2cnn(CC(=O)NC3CCCC3)c2)c(=O)[nH]1`, -2.747%. Turning to `CN1CC(=O)N(c2ccccc2)CC12CCN(Cc1nccn1C)C2.O=C(O)C(F)(F)F.O=C(O)C(F)(F)F` (configuration not stated), the “Percent Effect” value was -13.15%.

For the compound `CC(=O)N1CCN(C(=O)NCCCN(C)S(C)(=O)=O)CC1`, the “Percent Effect” value is recorded as -13.58%. The figure for `O=C(C[S+]([O-])Cc1ccc(F)cc1Cl)NC1CCCC1` (configuration not stated) is 9.339%; for `CN(C)C(=O)c1cncnc1-c1ccc(CNC(=O)C2CC2)cc1` it is 73.6%. As to `Cc1ccc(N2CCCN(C(=O)c3cc(Cl)c[nH]3)CC2)nn1`, the “Percent Effect” value is listed as -5.212%. Consider `CC1CN(CC(=O)NCc2cccs2)CCN1c1nccs1` (configuration not stated), for which the “Percent Effect” value amounted to 105.4%. `CN(C)c1cccc(CNC(=O)Nc2ccc3[nH]nnc3c2)n1`: the “Percent Effect” value was 0.1018%.

With `Fc1ccc(-c2nnc(CN3CCn4c(nnc4C4CC4)C3)o2)cc1`, the “Percent Effect” value is recorded as -8.144%. Under `O=C(Cc1cccc(O)c1)NCCCNC(=O)c1cccc(F)c1` stands 107.1%; under `C[C@@H]1C(=O)NC[C@H]2CN(Cc3ccc4c(c3)OCO4)C[C@H]21.O=C(O)C(F)(F)F`, 109.9%.

Regarding `CC(C)c1cc(NCc2csc(N(C)C)n2)nc(N)n1`, the “Percent Effect” value stood at -34.84%.

Consider `COc1ccc(C(=O)NC2CCN(c3ncccn3)CC2)cc1F`, for which the “Percent Effect” value came to 13.96%. Under `CN1CC(C)(C)CN(C(=O)CCc2ccccc2)CC1=O` stands 83.23%; under `CC(NC(=O)NCc1cccs1)c1ccc2c(c1)CCC(=O)N2` (configuration not stated), 122.7%. Under `O=C1CCN(C(=O)C2(c3ccc(F)cc3)CCCCC2)CCN1` stands -15.47%; under `O=C(O)C(F)(F)F.O=C(O)C(F)(F)F.O[C@H]1CCN(Cc2ccoc2)[C@H]1Cc1cccnc1`, -11.6%; under `CN(C(=O)CCC(F)(F)F)c1cccc2ncccc12`, 2.571%. In the case of `CC(=O)NCCC(=O)Nc1cccc(N2CCN(CC3CC3)CC2)c1`, the “Percent Effect” value is reported as 8.668%. The figure for `O=C(Cn1cc(C2CC2)nn1)NC(c1cc(F)ccc1F)C1CC1` (configuration not stated) is -5.532%. For the compound `COCCN1CC(=O)N2CC[C@@H](O)C[C@H]2C1=O`, the “Percent Effect” value was 111.7%. Take `O=C(O)C(F)(F)F.c1ccc(CN2CCOC3(COCCN(c4ncccn4)C3)C2)nc1` (configuration not stated): the “Percent Effect” value turned out to be -5.957%. As to `CNS(=O)(=O)c1ccc(C(=O)N2CCCC(n3cccn3)C2)cc1` (configuration not stated), the “Percent Effect” value is -7.031%.

For the compound `CC(C)(C)c1cnc(CN2CCC(NC(=O)CC3CCCC3)CC2)o1`, the “Percent Effect” value is reported as 1.419%. Under `O=C([C@H]1COC[C@H]2CN(c3ccncn3)C[C@H]21)N1CCCC1` stands -2.247%; under `COCCN(Cc1cc(O)nc2ccccc12)C(=O)NC(C)C`, 129.1%; under `COC(C)c1noc(CN2CCCNCC2)n1` (configuration not stated), -0.5202%. The figure for `CC(C)CN1CCCn2nc(CNC(=O)CCCc3cn[nH]c3)cc2C1` is -2.664%; for `CSc1ncc(CNCC2(N3CCCCC3)Cc3ccccc3C2)cn1` it is -2.025%; for `O=C(O)C(F)(F)F.O=C(O)C(F)(F)F.O=c1ccc2c(n1Cc1ccncc1)CCN(Cc1ccoc1)CC2` it is 96.18%. The figure for `CCc1ncc2c(n1)CN(CC(O)COc1ccc(C#N)cc1)CC2` (configuration not stated) is -19.89%.

Take `COc1ccsc1C(=O)N1CCCC(n2nc(C)nc2C)C1` (configuration not stated): the “Percent Effect” value amounted to -12.01%. On to `CCOC(=O)CNC(=O)N1CCOC(CCc2ccccc2)C1` (configuration not stated), for which the “Percent Effect” value is recorded as -4.892%. Turning to `COc1cccc2c(=O)n(Cc3cc(C4CC4)[nH]n3)cnc12`, the “Percent Effect” value is given as 104.8%. Consider `CC(C1CC1)N(C)C(=O)c1cnc(-c2ccc3c(c2)OCO3)s1` (configuration not stated), for which the “Percent Effect” value was found to be -9.871%. Under `COCCN1CCc2c(c(COc3cccnc3)nn2C)C1.O=C(O)C(F)(F)F.O=C(O)C(F)(F)F` stands 96.91%; under `Nc1cc(CCC2CN(Cc3ccc4cc[nH]c4c3)CCO2)ccn1` (configuration not stated), 120%; under `CS(=O)(=O)N1CCc2sc(C(=O)NCCc3ccccn3)cc21`, 98.67%. For the compound `CCc1nsc(NC2CC(=O)N(C3CC3)C2)n1` (configuration not stated), the “Percent Effect” value is recorded as 5.167%. Under `O=C(c1cc[nH]n1)N(Cc1ccc(F)cc1)CC1CC1` stands -5.824%; under `CCC(CC)n1nc(C)cc1NC(=O)C1CCOC1` (configuration not stated), 10.26%. As to `Cc1ccc2c(c1)OC(C)CN2C(=O)Cc1ccc(C)nc1` (configuration not stated), the “Percent Effect” value amounted to -1.859%. Consider `COc1coc(C(=O)Nc2nc(C)cs2)cc1=O`, for which the “Percent Effect” value was found to be 134.8%.

In the case of `CN(CCc1cnn(C)c1)C(=O)C1COc2ccccc2C1` (configuration not stated), the “Percent Effect” value is 12.32%. The figure for `CCOc1cccc(COC(=O)c2ccc(F)cn2)n1` is -9.322%; for `Cc1nn(C)c2ncc(NC(=O)N(C)Cc3cc(Cl)cn3C)cc12` it is -3.854%; for `Nc1cc2c(nn1)CCN(C(=O)c1csc(-c3ccccc3)n1)C2` it is 1.599%.

In the case of `Cc1n[nH]cc1CNCC(O)c1ccc(F)c(F)c1.Cl` (configuration not stated), the “Percent Effect” value is on record as -9.621%.

For the compound `CCN(Cc1cccc(C)c1)Cn1nc(C)c2c(C)onc2c1=O`, the “Percent Effect” value is 127.1%. The figure for `O=C(Cc1ccsc1)N1C[C@H]2CCC[C@@]2(COCc2ccccn2)C1` is 101.3%; for `CC(NC(=O)CCc1cccc(OC2CCCC2)c1)c1nncn1C` (configuration not stated) it is -2.207%; for `Cn1cnc(S(=O)(=O)NCC2(O)CCc3ccccc3C2)c1` (configuration not stated) it is -0.2896%.

For `CC(NCc1ccc(OCC(N)=O)cc1)c1ccc2c(c1)CCCC2` (configuration not stated), the “Percent Effect” value is on record as -9.081%. Consider `Cc1cnn(C2CN(CC(=O)Nc3cccnc3)C2)c1`, for which the “Percent Effect” value is -2.546%. The figure for `CCOC(=O)CCC(=O)N1CC(c2nc(Cc3ccccc3)no2)C1` is -13.25%; for `FC(F)(F)CCc1ccnc(N2CCN(Cc3ccccn3)CC2)n1` it is 5.215%; for `CC(C)C(CCO)NC(=O)Nc1cc(F)ccc1-n1cccn1` (configuration not stated) it is 1.933%. As to `O=C(C1SCCc2sccc21)N1CCN(CC(F)F)CC1` (configuration not stated), the “Percent Effect” value was 2.68%. Under `O=C(CCc1ccccn1)N1CCc2cc(Cl)cc(Cl)c2C1` stands -9.614%; under `COCc1nccc(C2CCCN(Cc3ccc(C#N)cc3)C2)n1` (configuration not stated), -15.32%; under `O=C1CC(c2ccc(F)cc2)c2cnn(C3CCCC3)c2N1` (configuration not stated), -2.721%. With `Cc1cccc(OCCC(=O)N(C)CC(C)C#N)c1C` (configuration not stated), the “Percent Effect” value was 20.16%. Under `Cc1noc(OCc2csc(C)n2)n1` stands 2.505%. Under `Nc1nc(N2CCCCCC2)ncc1C(=O)NCc1ccc(F)c(Cl)c1` stands 114.6%; under `Cn1cc(CN2C[C@@H]3COC[C@]3(C(=O)N3CCCO3)C2)cn1`, -0.6058%. The figure for `Cc1cccc(CCNC(=O)CCS(=O)(=O)C2CCCC2)c1` is 1.788%.
